# “And” between values parts separate entries of the source, which are not always exact repeats. Equal entries are not always repeated. Records with an inconclusive call do not appear. Entries that show only a call come without a potency. The source holds several records for some structures; these can differ, active in one and inactive in another. The source made the active and inactive calls. Unless noted, calls come from the whole dose curve; as a rule, active = well fitted curve in the direction sought with a large enough effect in the repeat runs; inconclusive = weak or mixed curves; inactive = no such curve, though single readings can be large; an effect the other way counts as inactive or inconclusive.
# Columns and labels:
# [1] = target: Retinoic acid receptor RXR-alpha (Homo sapiens) (UniProt P19793); experiment: qHTS assay to identify small molecule agonists of the RXR signaling pathway (AID 1159527; calls by dose curve; note: nearly all actives have a fitted effect of over 35% in size)
# Retinoic acid receptor RXR-alpha (Homo sapiens), sequence (P19793 whole entry, looked up): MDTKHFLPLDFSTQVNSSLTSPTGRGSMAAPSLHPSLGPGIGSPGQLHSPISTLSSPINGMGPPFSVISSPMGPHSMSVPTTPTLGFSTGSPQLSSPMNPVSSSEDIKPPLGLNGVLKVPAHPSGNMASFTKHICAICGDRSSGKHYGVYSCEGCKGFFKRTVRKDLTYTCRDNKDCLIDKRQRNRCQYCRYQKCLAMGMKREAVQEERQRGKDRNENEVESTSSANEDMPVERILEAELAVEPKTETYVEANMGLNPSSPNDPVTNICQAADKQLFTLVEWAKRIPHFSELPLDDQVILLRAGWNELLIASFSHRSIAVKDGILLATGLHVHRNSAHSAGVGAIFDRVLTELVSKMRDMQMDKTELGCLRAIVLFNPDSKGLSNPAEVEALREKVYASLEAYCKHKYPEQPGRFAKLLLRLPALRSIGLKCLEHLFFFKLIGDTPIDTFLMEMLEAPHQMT
# In short: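 Agonist mode; 9-cis retinoic acid positive control. HEK 293T UAS-bla reporter cells, 2% charcoal-stripped FBS, 16 hr compound exposure at 37 C/5% CO2. LiveBLAzer B/G FRET substrate 2 hr RT; ex 405, em 460/530 nm.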
# [2] = qHTS assay to identify small molecule agonists of the RXR signaling pathway - cell viability counter screen (AID 1159529); note: series mostly up to about 77 µM; nearly all actives have a fitted effect of over 50% in size
# In short: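 Luminescence from CellTiter-Glo (30 min, RT) measured viability in the same wells as the beta-lactamase reporter readout. Cells: GeneBLAzer RXR-alpha HEK 293T, 2% charcoal-stripped FBS. Compound exposure 16 hr, 37 C.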
# [3] = qHTS assay to identify small molecule antagonists of the retinoid acid receptor (RAR) signaling pathway - cell viability counter screen (AID 1159551); note: nearly all actives have a fitted effect of over 35% in size
# In short: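 In this counter screen, the RARE-luciferase line C3RL4 was exposed for 6 h at 37 C and 5% CO2 to compounds with retinol at 1 uM final. Cellular ATP, read by luminescence, served as the viability measure.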
# [4] = qHTS assay to identify small molecule antagonists of the retinoic acid receptor (RAR) signaling pathway (AID 1159552; note: nearly all actives have a fitted effect of over 50% in size)
# In short: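 Luminescence from a RARE luciferase reporter in C3RL4 cells served as read-out. Cells received compounds together with 1 uM final retinol and incubated 6 hr at 37 C before detection reagent was added for 30 min at room temperature.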
# [5] = qHTS assay to identify small molecule agonists of the retinoic acid receptor (RAR) signaling pathway (AID 1159553); note: potency is the fitted concentration of half-maximal effect
# In short: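 In this cell-based screen, 1,000 C3RL4 cells per well were cultured overnight, dosed with test chemicals in DMSO for 6 hr, and assessed for RARE luciferase luminescence.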
# [6] = qHTS assay to identify small molecule antagonists of the estrogen related receptor (ERR) signaling pathway from Tox21 library - cell viability counter screen (AID 1224834); note: nearly all actives have a fitted effect of over 30% in size
# In short: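 Counter screen run in ERR cells (2,000 cells/well): cells pre-incubated 6 h, then treated with compounds for 17.5 h at 37 C. Fluorescence was read 30 min after CellTiter-Fluor addition.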
# [7] = target: Luciferin 4-monooxygenase (Photinus pyralis) (UniProt P08659); experiment: qHTS assay to identify small molecule inhibitors of firefly luciferase (AID 1224835); note: nearly all actives have a fitted effect of over 25% in size; note: potency is the fitted concentration of half-maximal effect
# Luciferin 4-monooxygenase (Photinus pyralis), sequence (P08659 whole entry, looked up): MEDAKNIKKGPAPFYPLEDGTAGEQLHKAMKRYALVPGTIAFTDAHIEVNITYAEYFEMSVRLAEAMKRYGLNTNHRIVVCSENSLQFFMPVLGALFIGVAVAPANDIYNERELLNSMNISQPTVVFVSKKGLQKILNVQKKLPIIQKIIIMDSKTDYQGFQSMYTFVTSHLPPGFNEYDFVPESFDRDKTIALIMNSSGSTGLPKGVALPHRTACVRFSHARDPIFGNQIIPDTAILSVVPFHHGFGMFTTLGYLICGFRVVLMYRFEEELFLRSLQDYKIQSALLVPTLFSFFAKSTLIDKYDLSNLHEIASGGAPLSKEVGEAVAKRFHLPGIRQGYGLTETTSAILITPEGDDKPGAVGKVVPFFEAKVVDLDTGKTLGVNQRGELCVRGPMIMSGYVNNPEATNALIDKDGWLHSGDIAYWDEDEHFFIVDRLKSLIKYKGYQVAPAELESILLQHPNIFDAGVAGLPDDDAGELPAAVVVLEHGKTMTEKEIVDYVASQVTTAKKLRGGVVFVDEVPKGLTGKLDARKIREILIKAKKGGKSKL
# In short: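 Quantitative HTS format; KM concentrations of both substrates. Purified P. pyralis FLuc activity quantified from luminescence images.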
# [8] = qHTS assay to identify small molecule agonists of the constitutive androstane receptor (CAR) signaling pathway - cell viability counter screen (AID 1224836); note: series mostly up to about 92 µM; nearly all actives have a fitted effect of over 45% in size
# In short: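 Viability read-out: CellTiter-Fluor fluorescence after 23 h compound exposure at 37 C/5% CO2 in double-stable HepG2-CYP2B6-hCAR cells, with PK11195 present at 0.75 uM final; compounds tested in 15-point titration.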
# [9] = qHTS assay to identify small molecule antagonists of the constitutive androstane receptor (CAR) signaling pathway - cell viability counter screen (AID 1224837); note: series mostly up to about 92 µM; nearly all actives have a fitted effect of over 45% in size
# In short: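 CITCO at 50 nM final was added alongside compounds (15 concentrations) to double-stable hCAR/CYP2B6-2.2kb HepG2 cells. Following 23 hr at 37 C, cell viability was quantified by CellTiter-Fluor fluorescence intensity.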
# [10] = qHTS assay to identify small molecule antagonists of the estrogen related receptor signaling pathway with the pleiotropic PPARgamma coactivator (PGC) from Tox21 10K library - cell viability counter screen (AID 1224840; active = well fitted cell-killing curve with a large enough effect in the repeat runs, not every such curve was filed as active; note: nearly all actives have a fitted effect of over 40% in size)
# In short: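 Readout: fluorescence intensity from CellTiter-Fluor after 30 min at 37 C/5% CO2. Preceded by 17.5 h treatment of PGC/ERR cells with DMSO-dissolved compounds, added 6 h post-seeding.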
# [11] = target: Nuclear receptor subfamily 1 group I member 3 (Homo sapiens) (UniProt Q14994); experiment: qHTS assay to identify small molecule agonists of the constitutive androstane receptor (CAR) signaling pathway (AID 1224839); note: nearly all actives have a fitted effect of over 15% in size; note: potency is the fitted concentration of half-maximal effect
# Nuclear receptor subfamily 1 group I member 3 (Homo sapiens), sequence (Q14994 whole entry, looked up): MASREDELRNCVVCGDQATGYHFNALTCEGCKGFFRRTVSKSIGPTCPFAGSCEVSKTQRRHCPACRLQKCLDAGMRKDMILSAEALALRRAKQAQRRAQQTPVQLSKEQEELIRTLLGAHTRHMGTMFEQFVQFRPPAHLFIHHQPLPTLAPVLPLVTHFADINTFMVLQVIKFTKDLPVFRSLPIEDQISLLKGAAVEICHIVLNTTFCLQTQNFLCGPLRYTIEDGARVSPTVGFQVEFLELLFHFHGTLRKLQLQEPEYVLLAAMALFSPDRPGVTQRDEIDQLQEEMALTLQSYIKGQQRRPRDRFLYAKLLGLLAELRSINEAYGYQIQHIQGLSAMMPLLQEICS
# In short: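 Luminescence read-out (ONE-Glo, 30 min, room temperature) from double-stable HepG2-CYP2B6-hCAR cells exposed 24 h to 15-point compound series in presence of 0.75 uM PK11195 final.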
# [12] = target: Nuclear receptor subfamily 1 group I member 3 (Homo sapiens) (UniProt Q14994); experiment: qHTS assay to identify small molecule antagonists of the constitutive androstane receptor (CAR) signaling pathway (AID 1224838); note: nearly all actives have a fitted effect of over 40% in size
# In short: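 Inhibition of CITCO-driven (50 nM final) CYP2B6 reporter expression is measured in HepG2 cells stably carrying hCAR. Fifteen compound concentrations are applied for 24 h at 37 C, followed by luciferase luminescence.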
# [13] = qHTS assay to identify small molecule antagonists of the estrogen related receptor signaling pathway with the pleiotropic PPARgamma coactivator (PGC) from Tox21 10K library (AID 1224841; call rule not given here; note: series mostly up to about 92 µM; actives are mostly falling curves and most rising ones were filed inactive; nearly all actives have a fitted effect of over 50% in size)
# In short: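 One-Glo luminescence, measured after half an hour at room temperature, quantified reporter output of PGC/ERR cells. These had been plated at 2,000 per well, incubated 6 h, dosed with compounds in DMSO, then kept 18 h at 37 C.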
# [14] = qHTS assay to identify small molecule agonists of the estrogen related receptor signaling pathway with the pleiotropic PPARgamma coactivator (PGC) from Tox21 10K library (AID 1224842); note: nearly all actives have a fitted effect of over 15% in size
# In short: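 PGC/ERR reporter cells (NTP line) were seeded 2,000 per well, rested 6 h at 37 C/5% CO2, then pin-dosed with compounds in DMSO for 18 h at 37 C; luciferase read by One-Glo luminescence after 30 min at room temperature.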
# [15] = qHTS assay to identify small molecule antagonists of the estrogen related receptor (ERR) signaling pathway - cell viability counter screen (AID 1224818); note: series mostly up to about 46 µM
# In short: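 Viability of ERR cells, CellTiter-Fluor fluorescence; 17.5 h compound exposure at 37 C, DMSO vehicle; 30 min reagent incubation at 37 C/5% CO2.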
# [16] = qHTS assay to identify small molecule antagonists of the estrogen related receptor (ERR) signaling pathway (AID 1224819;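 note: luminescence from an ERR-driven luciferase reporter measured with One-Glo reagent; series mostly up to about 46 µM; nearly all actives have a fitted effect of over 50% in size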)
# In short: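 Seed ERR cells 2,000/well; rest 6 h at 37 C/5% CO2; pin compounds in DMSO; incubate 18 h at 37 C; add One-Glo; wait 30 min at room temperature; measure luminescence.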
# [17] = qHTS assay to identify small molecule agonists of the estrogen related receptor (ERR) signaling pathway (AID 1224820)
# In short: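 Luminescence readout (One-Glo, 30 min RT) from NTP-supplied ERR cell line exposed to compounds for 18 h at 37 C. Cells seeded 2,000 per well and pre-incubated 6 h before pin-tool compound transfer.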
# [18] = test system: estrogen-related receptor alpha (ERRalpha) with PGC-1alpha coactivator, human; experiment: qHTS assay to identify small molecule antagonists of the estrogen related receptor signaling pathway with the pleiotropic PPARgamma coactivator (PGC) (AID 1224821; calls by dose curve)
# In short: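 PGC/ERR reporter cells; 6 h pre-incubation 37 C/5% CO2; pin-tool compound in DMSO, 18 h 37 C; One-Glo added, 30 min RT; luminescence read. qHTS antagonist mode.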
# [19] = qHTS assay to identify small molecule antagonists of the estrogen related receptor signaling pathway with the pleiotropic PPARgamma coactivator (PGC) cell viability counter screen (AID 1224822; note: series mostly up to about 46 µM)
# In short: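 17.5 h compound treatment of PGC/ERR cells at 37 C; readout CellTiter-Fluor fluorescence; run alongside the PGC/ERR antagonist screen to flag cytotoxic compounds.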
# [20] = qHTS assay to identify small molecule agonists of the estrogen related receptor signaling pathway with the pleiotropic PPARgamma coactivator (PGC) (AID 1224823)
# In short: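 Luminescence readout (One-Glo, 30 min RT) from PGC/ERR cell line treated 18 h at 37 C with pin-tool-delivered DMSO compound solutions; cells plated 6 h before dosing. Quantitative HTS format.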
SMILES,Potency [1],Potency [2],Potency [3],Potency [4],Potency [5],Potency [6],Potency [7],Potency [8],Potency [9],Potency [10],Potency [11],Potency [12],Potency [13],Potency [14],outcome [15],Potency [16],Potency [17],Potency [18],outcome [19],Potency [20]
COCC(=O)O,inactive,inactive,inactive,inactive,inactive,inactive,inactive,inactive,inactive,inactive,–,–,–,–,–,–,–,–,–,–
CCCCOCCOCCOC(=O)CCCCC(=O)OCCOCCOCCCC,inactive,inactive,inactive,inactive,inactive,inactive,inactive,inactive,inactive,inactive,inactive,–,–,–,–,–,–,–,–,–
C=CC(=O)OCCCCCCCC(C)C,inactive,inactive,inactive,inactive,inactive,inactive,inactive,inactive,inactive,–,inactive,inactive,–,–,–,–,–,–,–,–
NCc1cccc(CN)c1,inactive,inactive,inactive,inactive,inactive,inactive,inactive,inactive,inactive,inactive,inactive,inactive,–,–,–,–,–,–,–,–
CC1Cc2ccccc2N1NC(=O)c1ccc(Cl)c(S(N)(=O)=O)c1 (configuration not stated),inactive,inactive,inactive,inactive,inactive,inactive,inactive,inactive,inactive,–,inactive,–,inactive,–,–,–,–,–,–,–
CCc1ccc(O)cc1,inactive,inactive,inactive,inactive,inactive,inactive,inactive,inactive,inactive,–,inactive,–,inactive,–,–,–,–,–,–,–
CN(C)c1cccc(O)c1,inactive,inactive,inactive,inactive,inactive and 34.4 µM (active),inactive,31.7 µM (active),inactive,inactive,–,62.1 µM (active),inactive,–,–,–,–,–,–,–,–
C=C1C2CCC(C2)C1(C)C (configuration not stated),inactive,inactive,inactive,inactive,inactive,inactive,inactive,inactive,inactive,–,inactive,inactive,inactive,–,–,–,–,–,–,–
CCCCCCCCCCCCOCC1CO1 (configuration not stated),inactive,inactive,inactive,inactive,inactive,inactive,inactive,inactive,inactive,inactive,inactive,–,inactive,–,–,–,–,–,–,–
CC1(C)CC(N=C=O)CC(C)(CN=C=O)C1 (configuration not stated),inactive,inactive,inactive,inactive,inactive,inactive,inactive,inactive,inactive,–,inactive,–,–,–,–,–,–,–,–,–
NC(=O)/N=N/C(N)=O,inactive,inactive,inactive,inactive,inactive,inactive,31.8 µM (active) and 25.2 µM (active),inactive,inactive,inactive,inactive,–,inactive,inactive,–,–,–,–,–,–
Cn1c([N+](=O)[O-])cnc1COC(N)=O,inactive,inactive,inactive,inactive,inactive,inactive,inactive,inactive,inactive,inactive,inactive,inactive,inactive,inactive,–,–,–,–,–,–
Cc1ccc(C)c(C)c1,inactive,inactive,inactive,inactive,inactive,inactive,inactive,inactive,inactive,–,inactive,–,–,–,–,–,–,–,–,–
OCC#CCO,inactive,inactive,inactive,inactive,inactive,inactive,inactive,inactive,inactive,–,–,–,–,–,–,–,–,–,–,–
Cc1cc(O)cc(C)c1Cl,inactive,inactive,inactive,inactive,inactive,inactive,inactive,inactive,inactive,inactive,–,–,–,–,–,–,–,–,–,–
OC1CCCC1,inactive,inactive,inactive,inactive,inactive,inactive,inactive,inactive,inactive,–,inactive,inactive,inactive,–,–,–,–,–,–,–
C=C(C#N)C(=O)OCC,inactive,inactive,inactive,inactive,inactive,inactive,inactive,inactive,inactive,–,inactive,inactive,inactive,–,–,–,–,–,–,–
CC1CC(OC(=O)c2ccccc2O)CC(C)(C)C1 (configuration not stated),inactive,inactive,inactive,inactive,inactive,inactive,inactive,inactive,inactive,inactive,inactive,–,–,–,–,–,–,–,–,–
Nc1nc2ncc(CNc3ccc(C(=O)N[C@@H](CCC(=O)O)C(=O)O)cc3)nc2c(=O)[nH]1,inactive,inactive,inactive,inactive,inactive,inactive,inactive,inactive,inactive,–,inactive,–,–,–,–,–,–,–,–,–
O=C(O)c1cc(-c2ccccc2)nc2ccccc12,inactive,inactive,inactive,inactive,–,inactive,12.8 µM (active) and 13.8 µM (active),inactive,inactive,–,–,–,inactive,–,inactive,inactive,inactive,inactive,inactive,inactive
